We go through 40 compounds from PubChem BioAssay (Tox21).

Inconclusive results are not listed. Values without a mark were called inactive. Calls come from the whole dose curve; as a rule, active = well fitted curve in the direction sought with a large enough effect in the signal ratio in the repeat runs (not every such curve was filed as active); inconclusive = weak or mixed curves, or a change in a side signal; inactive = no such curve, though single readings can be large or run the other way; the % refers to the signal ratio.
% is set by controls: 0 for no effect and ±100 for the full control effect.

This assay in a line: qHTS assay to identify small molecule agonists of the NFkB signaling pathway (AID 1159509). Conditions: NFkB-bla ME-180 cells, beta-lactamase FRET ratio, 5 h; series mostly up to 61 µM; activation: at the top concentration. The source says:
National Center for Advancing Translational Sciences [NCATS]
NIH Chemical Genomics Center [NCGC]
U.S. Environmental Protection Agency [EPA]
National Institutes of Environmental Health Sciences [NIEHS]
National Toxicology Program [NTP]
U.S. Food and Drug Administration [FDA]
Transcription factors and their stimulated target gene expression play pivotal roles across many cellular processes including responses to environmental stimuli. Proper regulation of associated pathways is critical to maintain cell health and function. Constitutive activation of transcription factor pathways has been implicated in tumors as it may block cellular functions such as apoptosis and lead to invasion and metastasis. One important transcription factor that stimulates gene expression in response to cytokines, UV radiation, and other stimuli is nuclear factor-kappa B (NFkB). To measure activation of the NFkB pathway, the CellSensor NFkB-bla ME-180 cell line (Life Technologies, Carlsbad, CA) that stably expresses beta-lactamase reporter gene under the regulation of a NF-kB response element was used. This assay allows measurement of the NFkB pathway activity induced by compounds in a ME-180 cell line. This system quantitates NF-kB activity using a FRET-based assay system where beta-lactamase expression disrupts FRET, allowing for fluorescent measurement of activity. This cell line has been used to screen the Tox21 10K compound library and to identify compounds that induce the NFkB pathway activity.
Tox21 Assay Protocol Summary:
NFkB-bla ME-180 cells were dispensed at 2,000 cells/6 uL of assay medium per well into black wall/clear-bottom 1536-well plates using a Multidrop Combi (ThermoFisher Scientific, Waltham, MA) dispenser. After the assay plates were incubated at 37 C and 5% CO2 for an overnight, 23 nL of compounds dissolved in DMSO, positive controls or DMSO only was transferred to the assay plate by a Pintool station (Kalypsys, San Diego, CA). The assay plates were incubated at 37 C and 5% CO2 for 5 hr. One uL of LiveBLAzer B/G FRET substrate (Life Technologies) was added using a Flying Reagent Dispenser (Aurora Discovery, San Diego, CA) and the plates were incubated at room temperature for 1.5 hr. Fluorescence intensity (405 nm excitation, 460 nm and 530 nm emissions) was measured using an Envision plate reader (PerkinElmer, Shelton, CT).
On the technique in general: qHTS replaces the single test concentration by a dilution series.
In the case of `COc1cc(N)ccc1C`, the “activation” value is 0.361%.

As for `CC[C@H](C)C(=O)O[C@H]1C[C@H](O)C=C2C=C[C@H](C)[C@H](CC[C@@H](O)C[C@@H](O)CC(=O)O)[C@H]21`, the “activation” value is 0.432%. Regarding `CC(C)(C)c1nnc(NS(=O)(=O)c2ccc(N)cc2)s1`, the “activation” value was 0.0372%. As for `CC(C)C(=O)OCCc1ccccc1`, the “activation” value is 0.16%. With `O=C(c1ccc(O)cc1)c1ccc(O)c(O)c1O`, the “activation” value was 0.942% [at 78.8 µM]. The figure for `CCCN1C[C@H](CSC)C[C@@H]2c3cccc4[nH]cc(c34)C[C@H]21` is 0.632%; for `OCCCCC(O)CO` (stereo not given) it is 0.196%; for `C[C@@H]1O[C@@H](O[C@@H]2[C@@H](O)[C@H](OCCc3ccc(O)c(O)c3)O[C@H](CO[C@@H]3O[C@H](CO)[C@@H](O)[C@H](O)[C@H]3O)[C@H]2OC(=O)/C=C/c2ccc(O)c(O)c2)[C@H](O)[C@H](O)[C@H]1O` it is 0.0557%. Take `CC(C)CC(=O)O`: the “activation” value is 0.166%. The figure for `c1ccc2nccnc2c1` is -0.58% [at 78.8 µM]. With `Cc1cccc(OCC(O)CNC(C)(C)C)c1C` (stereo not given), the “activation” value is 0.318%. For the compound `CC(C(=O)O)c1ccc2c(c1)CC(=O)c1ccccc1S2` (stereo not given), the “activation” value was -0.358%.

As for `O=C1c2ccccc2C(=O)C1c1ccccc1`, the “activation” value is -0.0914%. `Cc1ccccc1N=O`: the “activation” value is 0.0164% [at 78.8 µM].

As to `CC(C)(C)c1cc(CCC(=O)NN)cc(C(C)(C)C)c1O`, the “activation” value was -0.844%. The figure for `CCCCCCCC/C=C\CCCCCCCC(=O)OCCCC` is -0.414% [at 28.5 µM]; for `CCCOC(OCCC)OCCC` it is -0.0999%; for `CC(C)c1ccc2cc(C(C)C)ccc2c1` it is 0.909%.

`CCCC(=O)C(C)=O`: the “activation” value was 0.0111%. The figure for `O=C(NCCc1c[nH]c2ccccc12)c1cccnc1` is -0.15%; for `C=COCCOCCOCCOC=C` it is -0.11%; for `Nc1nnc(-c2cccc(Cl)c2Cl)c(N)n1` it is -0.29%. The figure for `Nc1ccc([N+](=O)[O-])c(N)c1` is -0.249%; for `COCCOC(=O)C1=C(C)NC(C)=C(C(=O)OC(C)C)C1c1cccc([N+](=O)[O-])c1` (stereo not given) it is -0.346%; for `C=CCCCCCCCCCCCC` it is 0.0267%.

`CCCCCCCCC1CCC(=O)O1` (stereo not given): the “activation” value was -0.677%. The figure for `O=S(=O)(O)c1cc(O)c2ccc(Nc3ccccc3)cc2c1` is 1.84%; for `CCCCCCCCC(=O)Cl` it is 0.402% [at 78.8 µM]. As to `CC(N)C(=O)OC(C)(C)Cc1ccc(Cl)cc1` (stereo not given), the “activation” value is -0.113%. As to `C#CC(C)N(C)C(=O)Nc1ccc(Cl)cc1` (stereo not given), the “activation” value was -0.51%. The figure for `O=S(=O)(O)c1ccc2cc(O)c(S(=O)(=O)O)cc2c1` is 1.18%. Next, `Cc1ccc(S(=O)(=O)O)c(C)c1`: -0.787%; `Cc1cc2cc3c(C)cc(=O)oc3c(C)c2o1`: -0.0102%; `CN1C(C)(C)CCCC1(C)C`: 0.118%. Take `COc1cc(NS(=O)(=O)c2ccc(N)cc2)nc(OC)n1`: the “activation” value was 0.317%. Next, `CC(C)CCCCOC(=O)c1ccccc1C(=O)OCCCCC(C)C`: 1.74%; `CC1COc2ccccc2N1` (stereo not given): -0.423%. Next, `CCCCNC1CC(C)(C)NC(C)(C)C1`: -0.658%. The figure for `ClCCCl` is -0.945%; for `COc1cc2c(cc1OC)[C@@H]1CC(=O)[C@@H](CC(C)C)CN1CC2` it is 0.398%.
